Screening results from PubChem BioAssay.
Smad3 inh: blocks human Smad3 binding to FoxH1 peptide; inhibition, % at 25 µM; 0.29% of 88,000 active; AID 630; P84022; TR-FRET Smad3/Dy647-FoxH1 peptide binding, europium anti-His;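 active = compounds that reduce the energy-transfer binding signal between the protein and its labelled peptide by more than half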
Target sequence (P84022 whole entry, looked up): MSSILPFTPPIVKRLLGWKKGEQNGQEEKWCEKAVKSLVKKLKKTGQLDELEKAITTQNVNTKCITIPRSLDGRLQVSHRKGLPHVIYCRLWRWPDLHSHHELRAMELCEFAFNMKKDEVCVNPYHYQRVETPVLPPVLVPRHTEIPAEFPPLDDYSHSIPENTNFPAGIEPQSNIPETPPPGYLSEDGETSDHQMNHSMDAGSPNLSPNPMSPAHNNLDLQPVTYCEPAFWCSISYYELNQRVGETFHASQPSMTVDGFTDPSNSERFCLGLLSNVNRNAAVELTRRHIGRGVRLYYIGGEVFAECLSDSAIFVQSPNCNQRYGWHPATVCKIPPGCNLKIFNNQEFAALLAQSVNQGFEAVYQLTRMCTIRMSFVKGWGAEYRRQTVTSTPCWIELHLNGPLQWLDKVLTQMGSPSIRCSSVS
NFkB transloc pot: enhances IL-1B driven NFkB nuclear translocation; HUVEC IL-1B NFkB p65 nuclear translocation imaging; activation, % at 2 µM; 0.3% of 94,000 active; AID 819;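 active = activation above 40%, about the mean plus 3 SD, also judged a hit on visual image review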;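 note: percent activation is computed from the nuclear over cytoplasmic p65 intensity ratio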
IL1B cytotox: toxic to HUVEC cells under IL-1B stimulation | HUVEC cell count loss, Hoechst imaging, IL-1B stimulated | cell count reduction, % at 2 µM | 0.41% of 94,000 active | AID 845;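 active = cell count reduction more than 3 SD above the screen-wide mean, cut at about 70% in these data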
NFkB transloc inh: blocks IL-1B driven NFkB nuclear translocation in HUVEC cells. inhibition, % at 2 µM. AID 796. HUVEC IL-1B NFkB p65 nuclear translocation imaging. 0.43% of 94,000 active;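 active = inhibition above about 30% together with a positive call from visual inspection of the well image, limit read from the data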;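 note: nuclear over cytoplasmic p65 intensity ratio measured by imaging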
Each line names hits and unclear results; the compound was inactive in the other large screens; [ ] = another dose, or the depositor's remark. A selection: hits, their analogues and other compounds. The true share with any hit is near 1.2%.

OC[C@@H]1CCC[C@H](n2cnc3c(=S)nc[nH]c32)O1	Smad3 inh 55 (no result: NFkB transloc pot, IL1B cytotox, NFkB transloc inh)
Cc1ccc(-n2cnnn2)c(S(=O)(=O)N2CCOCC2)c1	NFkB transloc inh 35
C[N+](C)(C)[C@H](Cc1c[nH]c(=S)[nH]1)C(=O)O	none (no result: NFkB transloc pot, IL1B cytotox, NFkB transloc inh)
CCOc1ccc(C(=O)NCC2CCCO2)cc1 (stereo not drawn)	NFkB transloc pot 56
O=C(O)C1C2C=CC(O2)C1C(=O)Nc1ccc(S(=O)(=O)N2CCc3ccccc32)cc1 (stereo not drawn)	NFkB transloc inh 49
O=C(OCc1ccc(Cl)cc1Cl)c1ccncc1	NFkB transloc pot 126.3 (no result: Smad3 inh)
N/C(CC/C(N)=N\O)=N\O	none (no result: NFkB transloc pot, IL1B cytotox, NFkB transloc inh)
CCc1nc2ccccc2c(C(=O)OCC(=O)Nc2cccc(S(=O)(=O)N3CCOCC3)c2)c1C	Smad3 inh 89
COc1cccc(OC)c1C(=O)NN1CCCCC1	none (no result: Smad3 inh)
O=C(OCC(=O)N1CCCC1)c1cncc(Br)c1	IL1B cytotox 88, NFkB transloc inh 98
CC(C(=O)Nc1ccccc1F)N1C(=O)c2ccccc2C1=O (stereo not drawn)	none (no result: Smad3 inh)
C=CCNCc1cccn1-c1sc2c(c1C#N)CCCC2	NFkB transloc inh 30.6
CCOC(=O)C1CCN(C(=O)c2ccc(Cl)c(Cl)c2)CC1	IL1B cytotox 93.5, NFkB transloc inh 99.0
Cn1c2ccccc2c2ncn(Cc3ccco3)c(=O)c21	none
CC(C(=O)Nc1ncn[nH]1)N1C(=O)c2ccccc2C1=O (stereo not drawn)	IL1B cytotox 83
Cc1ccc(S(=O)(=O)NCc2ccc(C(=O)N(C)CCC#N)cc2)cc1	none
COc1ccccc1OCC(=O)NCCNC(=O)COc1ccccc1OC	none
Cc1nnc(SCc2ccon2)n1-c1ccccc1	none (no result: Smad3 inh)
CCOc1cc(S(=O)(=O)NCCc2cccc(C)c2)c(OCC)cc1-n1cnnn1	NFkB transloc inh 35.3
Cn1cnc([N+](=O)[O-])c1Sc1nc(N)nc2c1ncn2[C@@H]1C[C@H](O)[C@@H](CO)O1	none (no result: NFkB transloc pot, IL1B cytotox, NFkB transloc inh)
Nc1nc(C(=O)N2CCOCC2)nn1S(=O)(=O)c1ccccc1	none
CC(=O)C1=C(C)OC(N)=C(C#N)C1c1cc2cc(C)c(C)cc2nc1Cl (stereo not drawn)	NFkB transloc pot 43 (no result: Smad3 inh)
CCC1(CC)C(=O)NN(c2ccccc2)C1=O	none
Cc1nn(-c2ccc(S(=O)(=O)O)cc2)c(O)c1N=Nc1ccc(-c2ccc(N=Nc3ccc4c(S(=O)(=O)O)cc(S(=O)(=O)O)c(N)c4c3O)c(O)c2)cc1O.[Cu].[Cu]	Smad3 inh 101 (no result: NFkB transloc pot, IL1B cytotox, NFkB transloc inh)
CCC1CCCCN1C(=O)CSc1nnc(-c2ccc(Cl)s2)o1 (stereo not drawn)	IL1B cytotox 87
OC[C@H]1O[C@@H](O)[C@H](N=Cc2ccc3c(c2)OCO3)[C@@H](O)[C@@H]1O	none (no result: NFkB transloc pot, IL1B cytotox, NFkB transloc inh)
COC(=O)C(C)Sc1ccc2nnc(-c3ccc(F)cc3)n2n1 (stereo not drawn)	none
COc1c2c(c3c(c1CCC(=O)O)OC(C)(C)C=C3)OC(C)(C)C=C2	none (no result: NFkB transloc pot, IL1B cytotox, NFkB transloc inh)
Cc1nc2c(n1O)CCC/C2=N\O	NFkB transloc pot 49
Nc1nc(C(=O)N2CCOCC2)nn1S(=O)(=O)c1ccc(Cl)cc1	IL1B cytotox 92
O=c1[nH]cnc2c1ncn2[C@@H]1O[C@H](CO)[C@@H](O)[C@H]1O	none (no result: NFkB transloc pot, IL1B cytotox, NFkB transloc inh)
O=C(Nc1ccc(N2CCOCC2)cc1)c1ccc2nc(-c3ccco3)c(-c3ccco3)nc2c1	none
O=C(Cn1nc(Cc2ccncc2)c2ccccc2c1=O)N1CCc2ccccc2C1	NFkB transloc pot 72
COC(=O)c1[nH]c2cccc(OC)c2c1NC(=O)CN1CC2(C)CC1CC(C)(C)C2 (stereo not drawn)	Smad3 inh 67[fluorescence artefact?]
CCN(CCO)C[C@@H]1CCC[C@@H]2CCCC[C@H]21	none (no result: NFkB transloc pot, IL1B cytotox, NFkB transloc inh)
Cc1cc(Cl)ccc1NC(=O)CCCN1C(=O)CCC1=O	NFkB transloc inh 43.1
O=C(O)CC1(C(=O)O)CCCCC1	none (no result: NFkB transloc pot, IL1B cytotox, NFkB transloc inh)
O=C(O)c1ccccc1C(=O)Nc1cc2c(cc1Br)-c1ccccc1C2=O	Smad3 inh 101 (no result: NFkB transloc pot, IL1B cytotox, NFkB transloc inh)
CCCCCCCCC(=O)NC(NC(=S)N1CCOCC1)C(Cl)(Cl)Cl (stereo not drawn)	NFkB transloc pot 41
O=C(O)[C@@H]1[C@H](C(=O)Nc2ncccn2)[C@@H]2C=C[C@H]1O2	none (no result: NFkB transloc pot, IL1B cytotox, NFkB transloc inh)
O=C(NC(Cc1ccccc1)c1ccc2c(c1)OCCCO2)c1ccc(F)cc1 (stereo not drawn)	NFkB transloc pot 43.7 (no result: Smad3 inh)
COc1ccc2nc(SCC(=O)N3CC(=O)Nc4ccccc43)c(C#N)cc2c1	none (no result: Smad3 inh)
O=C(Cn1nc(-c2ccccc2)ccc1=O)NCC1COCCO1 (stereo not drawn)	IL1B cytotox 89, NFkB transloc inh 98
Cc1c(C(=O)NCc2ccco2)oc2ccc(S(=O)(=O)N3CCC4(CC3)OCCO4)cc12	NFkB transloc inh 32
Cc1ccccc1-c1noc(CCC(=O)NCC2CCCO2)n1 (stereo not drawn)	IL1B cytotox 84
CCOC(=O)Nc1oc2ccccc2c(=O)c1C	NFkB transloc inh 36
O=C(O)c1ccccc1/C=N/N=C1c2ccccc2-c2ccccc21	Smad3 inh 62 (no result: NFkB transloc pot, IL1B cytotox, NFkB transloc inh)
O=C(O)CN(CCN(CC(=O)O)CC(=O)O)CC(=O)O.[Cu+2]	none (no result: NFkB transloc pot, IL1B cytotox, NFkB transloc inh)
O=C(O)/C=C(/CC(=O)O)C(=O)O	none (no result: NFkB transloc pot, IL1B cytotox, NFkB transloc inh)
O=C(O)[C@@H]1O[C@H]1C(=O)O	none (no result: NFkB transloc pot, IL1B cytotox, NFkB transloc inh)
O=C(CS(=O)(=O)c1ccccc1)N1CCCCCC1	none
Clc1ccc(Cl)c(SCCCN2CCNCC2)c1	none (no result: NFkB transloc pot, IL1B cytotox, NFkB transloc inh)
Cc1cccc(-c2noc(CCC(=O)NCC3CCCO3)n2)c1 (stereo not drawn)	none
Cc1ccccc1N1C(=O)N(c2cccc(C(F)(F)F)c2)C2CS(=O)(=O)CC21 (stereo not drawn)	NFkB transloc pot 73
O=C(COC(=O)c1ccc(Cl)c(S(=O)(=O)N2CCCC2)c1)NC1CCCC1	none
CS(=O)(=O)Nc1ccc2c(c1)C(=O)OC2	NFkB transloc pot 57
COc1ccc(OC)c(N(CC(=O)Nc2cccnc2)S(=O)(=O)c2ccc(C)cc2)c1	NFkB transloc inh 60
COc1ccc(OC)c(N(CC(=O)Nc2cccnc2)S(C)(=O)=O)c1	none
CC(NC(=O)NC(N)=O)(C(F)(F)F)C(F)(F)F	NFkB transloc pot 41 (no result: Smad3 inh)
Cc1ccc(C(=O)Nc2ncnc3sc4c(c23)CCCCC4)cc1	none
Cc1nc2ccc(NC(=O)N3CCOCC3)cc2s1	NFkB transloc inh 51
CN1CCN(CCCNC(=O)Cn2nc(-c3ccccc3)ccc2=O)CC1	none (no result: NFkB transloc pot, IL1B cytotox, NFkB transloc inh)
Cc1nc2ccc(NC(=O)c3cc(S(=O)(=O)N4CCOCC4)ccc3C)cc2s1	none
Cn1cc(S(=O)(=O)N2CCN(c3cccc(C(F)(F)F)c3)CC2)c(=O)n(C)c1=O	NFkB transloc inh 56
Oc1cc(CN2COc3ccccc32)c(O)cc1CNC1CCCCC1	Smad3 inh 74 (no result: NFkB transloc pot, IL1B cytotox, NFkB transloc inh)
CCCn1c(=O)c(C(=O)Nc2nnc(C)s2)c(O)c2ccccc21	none (no result: NFkB transloc pot, IL1B cytotox, NFkB transloc inh)
CCOC(=O)N1CCC(N2C(=O)c3ccccc3C2Nc2cc(C(=O)OC)cc(C(=O)OC)c2)CC1 (stereo not drawn)	NFkB transloc pot 42
COc1ccc(S(=O)(=O)N(CC(N)=O)C2CCCCC2)cc1Cl	IL1B cytotox 93
OC[C@H](S)CS	Smad3 inh 86 (no result: NFkB transloc pot, IL1B cytotox, NFkB transloc inh)
Cc1nnc(SCc2ccccc2C#N)n1-c1ccccc1	IL1B cytotox 82
